Laboratory results reported in PubChem BioAssay (NCI).
About 83,000 compounds went through this panel and 20% of them were active in at least one assay; those are over-represented in the sample as a whole.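 How to read the values: 0–100, growth inhibition (40 = 60% inhibited); 0, no net growth; -100 to 0, cell death (-40 = 40% of starting cells died; -100 = all dead).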 Unmarked numbers belong to inactive results. Activity calls are given as the source filed them. The calls were made as follows: active = growth percent below 10; inactive = the rest.

System: HL-60(TB) leukemia
Test: NCI-60 one-dose screen, 48 h (100 = growth as untreated, 0 = no growth, -100 = all killed)
Details: 10 µM unless noted

Structure (SMILES) | growth
O=c1cc(-c2ccc3c(c2)OCCO3)oc2cc(Cl)ccc12 | 110%
COc1ccc(C2C=C(c3ccc(Cl)cc3)N=C3SC=C(C)N32)c(Br)c1 (stereo unspecified) | 7.64% (active)
COc1cc(-c2nc(N)n(CC(=O)Nc3ccc(/C(C)=N\O)cc3)n2)cc(OC)c1OC | 91.6%
C(=C\c1nccc2c1[nH]c1ccccc12)/c1ccccc1 | 55.5%
O=C1CCCCC1(c1ccccc1)c1ccccc1 | 106%
CC(=O)c1c(C)nc(SCC(=O)Nc2cccc(O)c2)n1-c1ccc(Cl)cc1 | 88.3%
O=C(/C=C/c1nnc2n(Cc3ccccc3)c(=O)c3c4c(sc3n12)CCCC4)c1ccccc1 | 43.5%
N#Cc1ccc(C(F)(F)F)nc1N1CCC(C(=O)Nc2ccc(Cl)cc2)CC1 | 70%
C=C1CC[C@@H]2[C@](C)(COC(C)=O)[C@H](OC(C)=O)CC[C@@]2(C)[C@@H]1CC(NCc1ccc(F)cc1)C1=CCOC1=O (stereo partly specified) | -9.52% (active)
CCOC(=O)C(=CNc1ccccc1[N+](=O)[O-])C(=O)OCC | 90.8%
Nc1ccc(N)c([N+](=O)[O-])c1 | 110%
NC(CSC(c1ccccc1)(c1ccccc1)c1cccc2ccccc12)C(=O)O (stereo unspecified) | 88.5%
O=C1c2ccccc2NC(c2cn(-c3ccccc3)nc2-c2cccnc2)N1Cc1ccccc1 (stereo unspecified) | 9.6% (active)
CCCCC1=C(Br)C(=O)c2ncccc2C1=O | 83.3%
O=c1cc(Cl)nc2ccccn12 | 92.9%
OCc1ccc(-c2ccc(-c3ccc(CO)s3)o2)s1 | 21.7%
Clc1ccc(Nc2ncc(Cc3cccc(Cl)c3Cl)s2)cc1 | 100%
Nc1ncn([C@@H]2O[C@H](CO)[C@@H](O)[C@H]2O)c(=O)n1 | -2.84% (active)
Cc1ccc(CSCc2ccc(C(=O)NC3CC3)o2)cc1 | 59.5%
Nc1nn2cc(-c3ccc(Cl)s3)nc2c2ccccc12 | 54.7%
Nc1ccc2c(c1)/C(=N/O)c1cc([N+](=O)[O-])ccc1-2 | 64.1%
Cc1ccc(C(=O)Nc2ccc(CN3CCN(C)CC3)c(C(F)(F)F)c2)cc1C#Cc1cnc(N)cc1C#N | -53.5% (active)
N#CC1=C(N)Oc2c(sc3c(F)cccc23)C1c1ccc([N+](=O)[O-])cc1 (stereo unspecified) | -7.41% (active)
O=C(Nc1cccc(-n2cc(-c3ccncc3)c(-c3ccc(Cl)c(O)c3)n2)c1)Nc1cc(C(F)(F)F)cc(C(F)(F)F)c1 | -18.3% (active)
COc1ccc(-c2c(-c3cc(OC)c4c(c3)OCO4)noc2N)cc1 | -7.49% (active)
O=C(COc1cccc(/C=C2\CSc3ccc(Cl)cc3C2=O)c1)c1ccc(Cl)cc1 | 79.2%
